Results on six substances are retold here after the supplement of paper PMC8728848.

Holding throughout (experiment): glycan array binding signal (z-score within array); higher = stronger binding
Experiment [1] relates to Fuc(a1-2)Gal(b1-4)GlcNAc(b1-3)[Fuc(a1-2)Gal(b1-4)GlcNAc(b1-6)]GalNAc. To be noted: glycan notation: IUPAC condensed, linker removed. The procedure, abridged:
(§1)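 The binding signal is a Z-score computed within each array and averaged over linkers. Arrays of the same protein sequence at different concentrations or buffers were also averaged together. Data originate from 3228 arrays in the Consortium for Functional Glycomics database, kept only where the protein sequence was available.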

For experiment [2], the system named is Fuc(a1-2)Gal(b1-4)GlcNAc(b1-3)Gal(b1-4)GlcNAc(b1-2)Man(a1-3)[Fuc(a1-2)Gal(b1-4)GlcNAc(b1-3)Gal(b1-4)GlcNAc(b1-2)Man(a1-6)]Man(b1-4)GlcNAc(b1-4)GlcNAc. Conditions: glycan notation: IUPAC condensed, linker removed. Put shortly: as §1
In the next experiment the test system is Fuc(a1-2)Gal(b1-4)GlcNAc. To be noted: glycan notation: IUPAC condensed, linker removed. Put shortly:
as §1

Experiment [3] has as its system Fuc(a1-2)Gal(b1-4)GlcNAc(b1-3)GalNAc. To be noted: glycan notation: IUPAC condensed, linker removed. The procedure, abridged:
as §1

In experiment [4] the test system is Fuc(a1-2)Gal(b1-4)GlcNAc(b1-2)Man. Conditions: glycan notation: IUPAC condensed, linker removed. Put shortly:
as §1

Experiment [5] deals with Fuc(a1-2)Gal(b1-4)GlcNAc(b1-3)Gal(b1-4)GlcNAc(b1-3)Gal(b1-4)GlcNAc. To be noted: glycan notation: IUPAC condensed, linker removed; mutation: R125K. Put shortly: as §1
For experiment [6], the system named is Fuc(a1-2)Gal(b1-4)GlcNAc(b1-3)Gal(b1-4)GlcNAc. To be noted: glycan notation: IUPAC condensed, linker removed; mutation: R125K. The procedure, abridged: as §1
The test system of experiment [7] is Fuc(a1-2)Gal(b1-4)GlcNAc(b1-3)[Fuc(a1-3)[Gal(b1-4)]GlcNAc(b1-6)]Gal(b1-4)Glc. Conditions: glycan notation: IUPAC condensed, linker removed. Put shortly: as §1
The test system of experiment [8] is Fuc(a1-2)Gal(b1-4)GlcNAc(b1-6)GalNAc. Conditions: glycan notation: IUPAC condensed, linker removed. Put shortly:
as §1

In experiment [9] the test system is Fuc(a1-2)Gal(b1-4)GlcNAc(b1-2)[Fuc(a1-2)Gal(b1-4)GlcNAc(b1-4)]Man(a1-3)[Fuc(a1-2)Gal(b1-4)GlcNAc(b1-2)Man(a1-6)]Man(b1-4)GlcNAc(b1-4)GlcNAc. Conditions: glycan notation: IUPAC condensed, linker removed. Put shortly: as §1

The full list was thinned out, with the strongest signals kept by preference.

Sequence of PILRb (Mus musculus), Q2YSF2 (Q2YSF2 entry or part of it): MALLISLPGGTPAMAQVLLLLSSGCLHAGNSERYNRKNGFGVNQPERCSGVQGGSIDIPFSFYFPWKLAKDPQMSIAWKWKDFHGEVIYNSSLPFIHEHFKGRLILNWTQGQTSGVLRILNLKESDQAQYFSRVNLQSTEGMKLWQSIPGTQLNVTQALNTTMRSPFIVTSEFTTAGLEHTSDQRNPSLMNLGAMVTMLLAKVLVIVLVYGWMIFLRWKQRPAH
Sequence of CHI3L1 (Homo sapiens), P36222 (P36222 whole entry): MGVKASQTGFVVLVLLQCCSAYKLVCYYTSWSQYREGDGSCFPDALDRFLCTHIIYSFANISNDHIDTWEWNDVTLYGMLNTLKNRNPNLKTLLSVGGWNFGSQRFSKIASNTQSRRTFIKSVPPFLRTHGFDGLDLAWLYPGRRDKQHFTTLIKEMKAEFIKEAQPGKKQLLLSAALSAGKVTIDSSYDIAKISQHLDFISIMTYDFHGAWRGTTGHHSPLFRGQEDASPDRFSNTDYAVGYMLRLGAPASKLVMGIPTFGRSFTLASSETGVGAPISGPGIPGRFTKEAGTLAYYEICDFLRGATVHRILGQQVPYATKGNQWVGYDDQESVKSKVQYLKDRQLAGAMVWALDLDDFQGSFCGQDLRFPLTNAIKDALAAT
Sequence of Neurocan (Homo sapiens), O14594 (O14594 other isoform, or with tags, fused parts or gaps): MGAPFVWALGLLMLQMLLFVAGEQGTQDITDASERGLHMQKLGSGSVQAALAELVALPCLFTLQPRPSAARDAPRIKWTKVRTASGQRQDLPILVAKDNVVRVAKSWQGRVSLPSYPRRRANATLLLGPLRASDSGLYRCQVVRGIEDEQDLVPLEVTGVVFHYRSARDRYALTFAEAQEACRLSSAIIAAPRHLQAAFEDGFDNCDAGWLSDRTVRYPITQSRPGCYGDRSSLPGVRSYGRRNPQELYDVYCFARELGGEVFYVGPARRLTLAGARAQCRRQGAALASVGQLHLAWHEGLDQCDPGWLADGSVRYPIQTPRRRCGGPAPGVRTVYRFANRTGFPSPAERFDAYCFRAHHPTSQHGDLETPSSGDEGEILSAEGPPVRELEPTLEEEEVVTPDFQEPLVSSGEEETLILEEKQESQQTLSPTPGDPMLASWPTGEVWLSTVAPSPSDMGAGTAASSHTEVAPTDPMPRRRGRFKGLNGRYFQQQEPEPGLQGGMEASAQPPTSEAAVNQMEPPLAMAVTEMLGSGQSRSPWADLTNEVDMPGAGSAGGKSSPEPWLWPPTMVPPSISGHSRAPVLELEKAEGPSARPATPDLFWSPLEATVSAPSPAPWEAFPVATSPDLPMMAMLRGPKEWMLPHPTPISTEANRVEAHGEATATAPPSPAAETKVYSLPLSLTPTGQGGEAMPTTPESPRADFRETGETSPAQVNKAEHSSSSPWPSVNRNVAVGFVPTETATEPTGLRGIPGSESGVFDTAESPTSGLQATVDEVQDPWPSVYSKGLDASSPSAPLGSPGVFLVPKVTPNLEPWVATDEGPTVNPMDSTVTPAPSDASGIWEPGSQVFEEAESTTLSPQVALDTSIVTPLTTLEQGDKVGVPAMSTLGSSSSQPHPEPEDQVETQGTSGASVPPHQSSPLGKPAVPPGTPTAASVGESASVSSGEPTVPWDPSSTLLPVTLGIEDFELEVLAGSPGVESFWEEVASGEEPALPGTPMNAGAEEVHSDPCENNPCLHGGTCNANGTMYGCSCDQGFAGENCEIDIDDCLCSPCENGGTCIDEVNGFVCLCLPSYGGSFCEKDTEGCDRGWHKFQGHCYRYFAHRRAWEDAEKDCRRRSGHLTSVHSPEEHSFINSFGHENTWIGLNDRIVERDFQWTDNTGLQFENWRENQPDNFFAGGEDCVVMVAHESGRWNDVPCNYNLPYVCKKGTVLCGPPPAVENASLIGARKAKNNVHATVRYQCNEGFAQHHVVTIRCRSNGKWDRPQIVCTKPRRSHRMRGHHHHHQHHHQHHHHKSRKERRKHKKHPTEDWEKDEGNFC

With CHI3L1 (Homo sapiens), P36222, the “glycan array binding signal (z-score)” value in experiment [1] was -0.129.

Regarding MpAFP RI GFP (Marinomonas primoryensis), the “glycan array binding signal (z-score)” value in experiment [2] was 1.06.

HARE (Homo sapiens), Q8WWQ8: in the experiment with Fuc(a1-2)Gal(b1-4)GlcNAc, the “glycan array binding signal (z-score)” value was determined as 2.62.

For PILRb (Mus musculus), Q2YSF2, the “glycan array binding signal (z-score)” value in [3] was -0.066.

As for Siglec-8 (Homo sapiens), Q9NYZ4, the “glycan array binding signal (z-score)” value is -0.065 in experiment [4]; -0.32 in experiment [5]; -0.565 in experiment [6]; -0.102 in [7]; 0.139 in experiment [8]; -0.001 in the experiment on Fuc(a1-2)Gal(b1-4)GlcNAc (mutation: R125K).

Turning to Neurocan (Homo sapiens), O14594, the “glycan array binding signal (z-score)” value in experiment [9] was determined as 0.982.
